# Rows were chosen to be rich in hits. Some 11% of all compounds tested hit in one or more screens of this group.
# VDR inh – blocks the human vitamin D receptor; Potency, µM, actives largely listed as inhibitors; VDR-SRC2-3 peptide fluorescence polarization, 2 h; hit rate 0.93% among 400,000; P11473; AID 504847
# Target sequence (P11473 whole entry, looked up): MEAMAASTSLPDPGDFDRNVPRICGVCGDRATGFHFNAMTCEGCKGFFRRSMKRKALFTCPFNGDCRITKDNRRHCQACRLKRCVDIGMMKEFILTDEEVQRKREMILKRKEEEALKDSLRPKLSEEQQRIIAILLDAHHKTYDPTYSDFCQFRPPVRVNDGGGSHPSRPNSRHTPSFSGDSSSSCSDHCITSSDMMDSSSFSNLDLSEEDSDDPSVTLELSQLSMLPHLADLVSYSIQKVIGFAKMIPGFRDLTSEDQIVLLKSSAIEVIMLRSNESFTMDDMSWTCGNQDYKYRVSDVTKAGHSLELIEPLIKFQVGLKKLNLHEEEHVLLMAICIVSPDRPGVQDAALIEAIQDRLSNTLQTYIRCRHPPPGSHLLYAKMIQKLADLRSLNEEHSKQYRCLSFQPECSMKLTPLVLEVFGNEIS
#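 Signal is fluorescence polarization, reporting how far test compounds block the interaction of VDR with the SRC2-3 coregulator peptide after a 2 h room-temperature incubation.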
# BAZ2B inh – blocks human BAZ2B; Q9UIF8; AlphaScreen BAZ2B-H3K14Ac peptide displacement; Potency, µM (highest dose often 114 µM), actives largely listed as inhibitors; hit rate 4.4% among 360,000; also: nearly all actives have a fitted effect of over 60% in size
#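 Multi-concentration screen (max 110 uM) measuring displacement of acetylated histone H3 peptide from BAZ2B by AlphaScreen, using 50 nM protein, 50 nM peptide and 10 ug/mL streptavidin donor plus Ni-chelate acceptor beads.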
# PLK1 PBD block – PLK1 (human) polo-box domain binding inhibition; P53350; Plk1 PBD binding of FITC phosphopeptide, fluorescence polarization; Potency, µM, usual class: inhibitors; hit rate 2.8% among 360,000; also: series mostly up to about 57 µM; nearly all actives have a fitted effect of over 65% in size
# G9a inh – inhibitors of human histone lysine methyltransferase G9a; Potency, µM (top dose mostly 102 µM), actives largely listed as inhibitors; G9a H3K9 monomethylation, AlphaScreen, 2 h; Q96KQ7; hit rate 8.8% among 350,000; also: nearly all actives have a fitted effect of over 75% in size
#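 AlphaScreen read-out: biotin-H3K9 peptide (500 nM) methylation by 20 nM enzyme with 20 uM SAM, 2 h at room temperature after 15 min compound preincubation; anti-monomethyl H3K9 antibody plus donor/acceptor beads, 10 min dark.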
# HP1b chromo inh – inhibitors of HP1-beta chromodomain binding to methylated histone tails; AID 540317; AlphaScreen HP1-beta / biotin-H3K9me3 peptide binding; Potency, µM (doses to about 114 µM), most hits filed as inhibitors; hit rate 0.56% among 390,000; also: nearly all actives have a fitted effect of over 70% in size
#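 Compound inhibition of the preformed complex between 50 nM HP1-beta and 50 nM biotinylated H3K9me3 peptide was read by AlphaScreen. Buffer was PBS pH 7.4 with 0.01% Tween-20. Incubations ran 30 min at room temperature, with 10 ug/mL donor/acceptor beads.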
# JMJD2A Tudor inh – JMJD2A Tudor domain (human) inhibition; hit rate 4.4% among 390,000; Potency, µM (series often up to 114 µM), most hits filed as inhibitors; AlphaScreen JMJD2A-Tudor / H3K4me3 peptide binding; O75164; also: nearly all actives have a fitted effect of over 50% in size
# A number is an active result; . = inactive; ? = inconclusive; / = not tested or not shown; [ ] = dose if it differs, or a comment. Calls follow the shape of the dose curve; as a rule, active = well fitted curve in the direction sought with a large enough effect; inconclusive = small, poorly fitted or top-dose-only effect, or another doubt; inactive = no such curve, though single readings can be large; an effect the other way counts as inactive or inconclusive.
SMILES,VDR inh,BAZ2B inh,PLK1 PBD block,G9a inh,HP1b chromo inh,JMJD2A Tudor inh
COc1ccc(C(=O)N2CCCC(Nc3ccc(C)c(C)c3)C2)cc1 (stereo not given),.,?,.,.,.,?
COc1cc(-c2nnc(SCc3cc(=O)oc4cc(O)c(O)cc34)o2)cc(OC)c1OC,.,7.9µM,?,4.5µM,.,?
O=C(c1cc(-c2cccc(Cl)c2)on1)N1CCCCCC1,.,.,.,.,.,.
CCOC(=O)c1sc(NC(=O)CSc2nc(-c3ccco3)cc(C(F)(F)F)n2)c(C(=O)OCC)c1C,.,/,.,/,.,.
O=C(NCCS(=O)(=O)N1CCN(c2ccccc2F)CC1)c1cccc(Br)c1,.,.,.,.,.,.
Cc1ccccc1C(C(=O)NC1CCCCC1)N(C(=O)CNC(=O)c1ccco1)c1cccnc1 (stereo not given),.,.,.,.,.,.
CC(=O)Nc1ccc(-c2csc(NCCc3ccccc3)n2)cc1,.,.,.,/,.,.
COc1cccc(/C=C2\SC(=S)N(CCCC(=O)N3CCCC3)C2=O)c1,?,32µM,.,40µM,?,45µM
CCOc1ccc(/C=N/NC(=O)C(=O)N2CCCCCC2)c2ccccc12,.,70.8µM,.,.,.,.
N#Cc1c(NC(=O)COC(=O)c2nccnc2N)sc2c1CCCC2,.,79.4µM,.,44.7µM,.,25.1µM
CCOC(=O)c1c(NC(=O)CSc2ccccc2C(=O)O)sc(C)c1C,.,50µM,.,.,.,.
CCCOCC1CC2(SC(=Nc3ccc(C)cc3)NC2=O)C(=O)O1 (stereo not given),.,.,27µM,.[12.7 µM],.,.[11.4 µM]
COC(=O)c1ccc(-n2c(C)cc(/C=N/Nc3nc(C)cc(=O)[nH]3)c2C)cc1,.,?,.,.[12.7 µM],.,.[11.4 µM]
Nc1n[nH]c(N)c1N=Nc1ccc2c(c1)OCO2,.,40µM,.,.,.,?
CN(C)CCCNC(=O)C[C@H]1C[C@H](C(=O)N2CCCCC2)[C@@]2(CCc3ccccc3)c3[nH]c4cc(-c5ccco5)ccc4c3CCN2C1=O,.,/,.,/,?,50.1µM
CC1CCN(C(=O)CC2C(=O)Nc3c2c(=O)n(C)c(=O)n3Cc2ccccc2)CC1 (stereo not given),.,.,.,8.91µM,.,.
C=CCn1c(-c2cc3cccc(OC)c3o2)n[nH]c1=S,.,?,.,6.31µM,.,39.8µM
Cc1cccc(N2CCN(C(=O)c3csc4ccccc34)CC2C)c1 (stereo not given),.,?,.,50µM,.,?
CCOC(=O)C(C)CC(C)C(=O)N1CCOCCOCCN(C(=O)C(C)CC(C)C(=O)OCC)CCOCC1 (stereo not given),.,.,.,.,.,.
CCOC(=O)c1c(-c2cccs2)csc1NC(=O)CN1CCOCC1,.,.,.,.,.,.
CC(=O)Nc1cccc(OCCCNC(=O)c2ccc(C(C)(C)C)cc2)c1,.,.,.,.,.,.
CCC(=O)Nc1ccc(C(=O)CN2CCC(C)CC2)cc1,/,.,/,10µM,/,/
Cc1ccc(/C=N/n2c(-c3ccco3)n[nH]c2=S)s1,.,.,.,1.3µM,.,20µM
O=C(Nc1nc2ccccc2s1)C1CCN(S(=O)(=O)c2cc([N+](=O)[O-])ccc2Cl)CC1,.,28.2µM,.,?,.,?
C=CCNc1nc(-c2cc3ccccc3o2)cs1,.,?,.,11.2µM,.,.
SMILES,VDR inh,BAZ2B inh,PLK1 PBD block,G9a inh,HP1b chromo inh,JMJD2A Tudor inh
O=C(N/N=C/c1cccc2ccccc12)c1cccs1,.,.,.,.,.,.
CCN(CC)C(=O)C1CCCN(Cc2cccc(Oc3ccccc3)c2)C1 (stereo not given),.,.,.,28.2µM,.,22.4µM
CN(C)c1ncc2nc(-c3ccc(Cl)cc3)c(=O)n(Cc3ccc(F)cc3)c2n1,.,/,/,.[0.501 µM],/,/
O=S(=O)(c1ccc2c(c1)N(Cc1ccc(Cl)cc1)C1CCCN21)N1CCOCC1 (stereo not given),.,.,.,50µM,.,.
O=C1CN(S(=O)(=O)c2cccc(Cl)c2Cl)c2ccccc2N1,.,.,?,50µM,.,.
Cc1ccccc1-c1nnc(SCC(=O)NC2CCCCC2)o1,.,.,.,.,.,.
CCC(Sc1nnc(-c2ccc(OC)cc2)c(-c2ccc(OC)cc2)n1)C(=O)Nc1cccc(OC)c1 (stereo not given),.,.,/,?,.,.
COc1cccc(CNC(=O)Nc2ccc3c(c2)N(C)C(=O)c2ccccc2S3)c1,.,.,/,.,.,.

# High-throughput results from PubChem.
